Screens: PubChem BioAssay, National Center for Advancing Translational Sciences (NCATS)
Gal4-VP16 FLuc: inhibits Gal4-VP16 luciferase reporter, ROR gamma counter-screen | AID 2546 | Potency, µM (highest dose often 53.6 µM), for the others: at the top dose activity, negative = inhibition, actives largely listed as inhibitors | Drosophila S2 Gal4-VP16 UAS-luciferase, luminescence, 20 h | 310,000 compounds, 3.5% hits;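 note: Gal4-VP16 expression switched on by copper sulfate through the metallothionein promoter; nearly all actives have a fitted effect of over 50% in size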
ALDH1A1 block: blocks purified human ALDH1A1 activity. Purified ALDH1A1, NADH fluorescence, propionaldehyde substrate. Potency, µM (highest dose often 75.3 µM), inactives show at the top dose activity, negative = inhibition, most hits filed as inhibitors. 220,000 compounds, 7.3% hits. P00352; active = well fitted inhibition curve with a large enough effect, not every such curve was filed as active; inconclusive = small, poorly fitted or top-dose-only effect, or another doubt; inactive = no such curve, though single readings can be large or run the other way;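 note: plate controls were no enzyme wells and a reference inhibitor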
PLK1 PBD inh: blocks phosphopeptide binding to human PLK1 polo-box domain. Plk1 PBD binding of FITC phosphopeptide, fluorescence polarization. Potency, µM, for inactives: max response, negative = inhibition, hits mostly inhibitors. 360,000 compounds, 2.8% hits; note: series mostly up to about 57 µM; nearly all actives have a fitted effect of over 65% in size
Sfp PPTase inh: Sfp phosphopantetheinyl transferase inhibition | Potency, µM, for the others: largest response in the series, negative = inhibition, hits mostly inhibitors | Biochemical Sfp PPTase activity, qHTS | Q9F4F7 | AID 1490 | 310,000 compounds, 3.5% hits;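 note: the enzyme is Sfp with the accession as filed and its product quenches rhodamine fluorescence; 0% = enzyme reaction without inhibitor and -100% = no enzyme wells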
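Fluorescence-quenching assay: 15 nM Sfp-PPTase preincubated 15 min at room temperature with compound, then 5 uM rhodamine-CoA and 12.5 uM BHQ-2-labelled YbbR peptide added. Fluorescence (ex 525/em 598 nm) read at start and after 30 min; difference gives rate.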
RORgamma inh: ROR gamma (mouse) transcription inhibition. P51450. Drosophila S2 Gal4-RORgamma UAS-luciferase reporter, 20 h. Potency, µM (doses to about 53.6 µM), for inactives: at the top dose activity change, negative = inhibition, hits mostly inhibitors. 310,000 compounds, 5.4% hits; note: nearly all actives have a fitted effect of over 60% in size
Target sequence (P51450 whole entry, looked up, the tested form may be a part): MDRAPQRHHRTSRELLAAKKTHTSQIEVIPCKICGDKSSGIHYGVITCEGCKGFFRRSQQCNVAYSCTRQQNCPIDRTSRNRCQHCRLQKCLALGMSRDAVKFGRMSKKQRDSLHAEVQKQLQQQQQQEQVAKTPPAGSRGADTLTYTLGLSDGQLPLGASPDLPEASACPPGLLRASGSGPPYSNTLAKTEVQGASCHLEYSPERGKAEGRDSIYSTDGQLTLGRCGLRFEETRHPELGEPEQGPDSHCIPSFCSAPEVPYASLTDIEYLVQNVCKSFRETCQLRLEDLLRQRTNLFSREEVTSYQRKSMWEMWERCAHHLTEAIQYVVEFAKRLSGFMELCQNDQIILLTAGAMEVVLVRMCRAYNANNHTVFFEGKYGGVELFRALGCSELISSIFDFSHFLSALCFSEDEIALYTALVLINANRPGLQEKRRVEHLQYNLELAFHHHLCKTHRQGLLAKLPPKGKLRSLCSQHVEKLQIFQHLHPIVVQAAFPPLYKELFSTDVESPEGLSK
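Luciferase reporter read in Schneider cells carrying Gal4-RORγ (mouse) and UAS-Photinus luciferase; cells given compound 1 h before 700 uM copper sulfate induction, then incubated 20 h at ambient temperature.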
* hit, by the source's call; ? = inconclusive; · = no result shown; [ ] = dose if it differs, or a comment. Shown are actives, neighbours in structure and some others; about 12% of the full set was active somewhere. Unless noted, calls come from the whole dose curve; as a rule, active = well fitted curve in the direction sought with a large enough effect; inconclusive = small, poorly fitted or top-dose-only effect, or another doubt; inactive = no such curve, though single readings can be large; an effect the other way counts as inactive or inconclusive. Unless noted, % is set by controls: 0 for no effect and ±100 for the full control effect; potency is the fitted concentration of half-maximal effect.

SMILES | Gal4-VP16 FLuc | ALDH1A1 block | PLK1 PBD inh | Sfp PPTase inh | RORgamma inh
Cc1occc1C(=O)Nc1ccc2c(c1)OCCO2 | ? | 12.6µM* | -2.0% | ? | 8.91µM*
CCC1C(=O)N=C(SCC(=O)NC2CCCCC2)NC1=O (centres undefined) | 5.0% | 25.1µM* | -11.2% | 4.8% | 3.6%
CCc1ccc(/C=C2/C(=O)NC(=O)N2C(C)=O)cc1 | -8.7% | · | ? | 2.4% | 1.5%
Cc1ccc2c(C)nc(Nc3nc(CSc4nnnn4-c4ccccc4)cc(=O)[nH]3)nc2c1 | ? | 3.98µM* | -7.0% | -0.7% | -23.1%
Cc1ccc(-c2cc(C(=O)NCCCn3ccnc3)c3cc(Br)ccc3n2)o1 | 0.8% | ? | 23.8µM* | -5.5% | -2.0%
COc1cc(S(=O)(=O)N(Cc2ccc(C)cc2)Cc2ccco2)ccc1-n1cnnn1 | 8.4% | 12.6µM* | -0.8% | 5.9% | 12.4%
Cc1ccc(C(=O)O/N=C\c2ccc(N3CCCCC3)c([N+](=O)[O-])c2)cc1 | -12.3% | 1.41µM* | 1.2% | 6.4% | ?
COc1ccc(C(C)=O)cc1COc1ccc(-n2cnnn2)cc1 | 3.1% | 3.55µM* | -24.7% | -4.2% | -1.0%
CCC1(C)Cc2ccccc2-c2nc(NN)[nH]c(=O)c21 (centres undefined) | ? | · | 4.6% | -5.9% | 15.8µM*
C/C=C1\C(=O)C[C@H]2[C@@H]3CCC4=CC(=O)CC[C@]4(C)[C@H]3CC[C@]12C | 3.3% | ? | · | · | -7.3%
CCc1ccc(NC(=O)Cn2ncc3c4ccccc4n(C)c3c2=O)cc1 | -16.8% | -4.9% | 23.8µM* | 14.4% | -4.7%
COc1ccc(S(=O)(=O)N(CC(N)=O)C2CCCCC2)cc1Cl | 3.3% | -8.0% | 11.9µM* | 0.8% | 46.0%
CCN(CC)c1ccc(C(NC(=O)C(C)C)c2ccc3cccnc3c2O)cc1 (centres undefined) | · | · | -3.5% | · | ·
CC(C)(C)C(=O)Nc1nc(=S)ss1 | 2.3% | 5.62µM* | ? | 22.4µM* | 1.0%
COC(=O)c1cc(N=CC2=C(O)CC(C)(C)CC2=O)cc(C(=O)OC)c1 | -0.8% | ? | -5.4% | 17.5% | -0.6%
Oc1c(N=Nc2ccc(F)cc2)ccc2ccccc12 | ? | · | 9.47µM* | 19.9% | 25.3%[1.91 µM]
COC(=O)c1ccc(C(NC(=O)OCc2ccccc2)/C(=C/[C@@H](C)C(=O)N[C@@H](CO)Cc2ccccc2)c2cccnc2)cc1 (some centres undefined) | 1.8% | -2.5% | · | 10.3% | 28.0%
Cc1cccc2c1c(N=NC(N)=S)c(O)n2C1OC(CO)C(O)C(O)C1O (centres undefined) | 2.8% | · | -15.4% | 50.1µM* | -0.8%
O=C(NC(=S)NCCC1=CCCCC1)c1ccccc1Br | 3.16µM* | 7.08µM* | ? | ? | 3.55µM*
COc1cccc(CNC(=O)C2CCC(CNS(=O)(=O)c3cccc4nsnc34)CC2)c1 (centres undefined) | 7.9% | 20µM* | -6.0% | 21.2% | 36.9%
Cc1nc(C)n(CC(=O)N2CCCC(C(=O)c3cccc4ccccc34)C2)n1 (centres undefined) | 2.7% | 10.2% | -13.8% | 15.3% | 1.6%
Cc1cccc(CN2C(=O)/C(=C\c3ccc(C(=O)NCCN4CCOCC4)cc3)Sc3ccccc32)c1 | -14.6% | · | -15.1% | ? | -44.1%
Cc1cccc(C(=O)Nc2nnc(-c3ccncc3)o2)c1 | 2.82µM* | ? | -4.4% | 15.1% | 3.16µM*
COc1ccc(OC)c(NC(=S)N2CCCC2)c1 | 2.7% | · | -3.3% | -1.5% | -5.7%
CCN(CC)C(=S)NC(=O)c1cccnc1 | 5.62µM* | ? | -18.4% | 50.1µM* | 2.51µM*
SMILES | Gal4-VP16 FLuc | ALDH1A1 block | PLK1 PBD inh | Sfp PPTase inh | RORgamma inh
CC(C)(C)OC(=O)N1CCC[C@H]1C(=O)N1CCC[C@H]1C(=O)NCc1ccncc1 | · | · | -6.3% | · | ·
CCC(O)(CCN1CCCCC1)c1ccccc1 (centres undefined) | -6.4% | 8.8% | 1.8% | 18.9% | 0.4%
O=C(CSC1=NC2(CCCCCC2)N=C1c1ccccc1)Nc1ccc2c(c1)OCCO2 | 6.5% | 22.4µM* | 1.5% | 20.9% | ?
CC(C)c1nc(SCC(=O)c2ccc(F)cc2)c2ccccc2n1 | ? | 20µM* | ? | 31.6µM* | 5.62µM*
COc1ccc(C(=O)CCS(=O)(=O)c2ccc(C)cc2)cc1 | 10µM* | · | 10.6µM* | -2.7% | 5.62µM*
COc1cccc(C(C2C(=O)CC(C)(C)CC2=O)C2C(=O)CC(C)(C)CC2=O)c1 | -20.4% | · | ? | -28.8% | 2.9%
O=C1C(N2CCOCC2)=C(n2nnc3ccccc32)C(=O)c2ccccc21 | 5.62µM* | 1.26µM* | -28.3% | -24.0% | 5.01µM*
O=C(/C=C/c1ccco1)Nc1nc(-c2ccccc2)cs1 | -5.2% | -8.7% | -8.1% | -20.8% | -2.6%
CCN(c1ccccc1)c1cc2ccccc2c(=O)[nH]1 | -7.5% | · | 29.9µM* | -10.4% | -16.4%
Cc1cc(NC(=O)CSc2ncnc3ccccc23)no1 | -6.8% | 2.2% | -16.4% | 9.1% | 7.94µM*
CCOC(=O)c1c(NC(=O)c2ccccc2C(=O)O)sc2c1CCCC2 | 3.9% | · | -18.1% | 13.4% | 37.3%
CCC(C)NC(=O)CSc1nc2ccccc2c(=O)n1Cc1ccc(OC)cc1 (centres undefined) | 10µM* | ? | -6.4% | 1.8% | 8.4%
O=C1SCCN1N=Cc1ccc([N+](=O)[O-])o1 | · | · | -15.3% | · | ·
COc1ccc(C(=O)Nc2ccc(N3CCOCC3)cc2)cc1OC | 2.1% | ? | -1.9% | 6.7% | ?
CC(=O)c1cc2c(cc1NC(=O)CCn1cccc1)OCO2 | ? | 31.6µM* | -0.7% | 50.1µM* | -14.1%
Cc1ccc(C)n1-c1cccc(C(=O)O)c1 | · | ? | · | -25.6% | -15.3%[0.365 µM]
CC(C)N(Cc1ccccc1)C(=S)Nc1cccnc1 | -11.4% | -4.1% | -5.2% | 16.5% | -11.5%
O=C1c2ccccc2C(=O)N1Cc1ccc2c(c1)OCO2 | 7.6% | 7.8% | 0.5% | 8.7% | 3.3%
COc1ccc(CCNC(=O)COC(=O)c2ccc(C)s2)cc1 | · | · | -6.4% | · | ·
CCCn1nnc(NC(=O)c2ccc(-c3cccc(Cl)c3)o2)n1 | 3.9% | ? | -7.3% | -4.1% | -3.0%
COc1ccc(C)cc1S(=O)(=O)N1CCOCC1 | 2.3% | 5.9% | 18.9µM* | 12.2% | -2.1%
CCCCn1nnnc1C(c1ccccc1)N1CCN(C/C=C/c2ccccc2)CC1 (centres undefined) | · | · | 3.4% | · | ·
